# Screening data deposited in PubChem by National Center for Advancing Translational Sciences (NCATS).
# ATXN2 expr inh = reduces ATXN2 reporter expression in HEK-293 cells | AID 1745845 | HEK-293 ATXN2-luciferase reporter, luminescence, 24 h | 360,000 tested, 0.72% active | Potency, µM (top dose mostly 57 µM), for inactives: at the highest dose activity change, negative = inhibition, actives largely listed as inhibitors; also: potency is read from the fitted curve at half-maximal effect; % is scaled to controls: 0 for no effect and ±100 for the full control effect; nearly all actives have a fitted effect of over 55% in size
#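 qHTS (up to 57 uM final) was run with 24 h compound exposure of reporter cells at 37 °C. Each well was multiplexed: SteadyGlo luminescence measured ATXN2-luciferase expression after a fluorogenic Gly-Phe-AFC viability readout (25 uM final).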
# TGFb inhibitor = inhibitors of TGF-b signaling. AID 588855. 410,000 tested, 1.2% active. Potency, µM (doses to about 46.1 µM), inactives show at the top dose activity, negative = inhibition, hits mostly inhibitors. HepG2 CAGA-GFP TGF-b/SMAD3 reporter, GFP fluorescence, 18 h; TGF-beta stimulated, 500 pg/mL final; also: potency is read from the fitted curve at half-maximal effect; % is scaled to controls: 0 for no effect and ±100 for the full control effect; nearly all actives have a fitted effect of over 65% in size
#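 Inhibition was scored as loss of TGF-beta-induced (500 pg/mL final, 18 hours, 37 degrees C) GFP in HEPG2 cells carrying a CAGA-GFP reporter, in DMEM with 1% FBS. Well GFP was summed per cell; Activity was normalised to unstimulated and stimulated DMSO wells, then concentration-response fitting.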
# IL-1B inflam inh = blocks inflammasome-driven IL-1 beta release; THP-1 LPS/ATP IL-1B secretion, AlphaLISA, 16 h; stronger effect = lower value; 360,000 tested, 4.7% active; activity change, % at 57.5 µM; in the data active = activity change below about -50%; inconclusive = mostly about -30% to -49%; also: % is scaled to controls: 0 for no effect and ±100 for the full control effect
#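 THP-1 cells pretreated 1 hr with compounds (up to 57.5 uM final), then stimulated with LPS (250 ng/mL final) plus ATP (1.25 mM final); secreted IL-1B measured by AlphaLISA after 16 hr, decreased signal indicating inhibition.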
# HepG2 tox = HepG2 cytotoxicity, counter-screen for TGF-b inhibitors; HepG2 CAGA-GFP viability, ATP luminescence, 18 h; Potency, µM (doses to about 46.1 µM), without a hit: at the top dose activity change, negative = cytotoxicity, usual class: cytotoxic; 410,000 tested, 0.76% active; AID 588856; also: potency is read from the fitted curve at half-maximal effect
#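 HepG2 CAGA-GFP cells (1000/well, DMEM with 1% FBS) received compound, then TGF-beta at 500 pg/mL final, and were incubated 18 hours at 37 degrees C. Viability was read by CellTiter-Glo luminescence. Media-only wells were set as complete cell-killing and DMSO as no toxicity.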
# S2 tox = reduces viability in counter-screen for ATXN expression inhibitors; S2 cells (HEK-293 line with an ATXN2-luciferase reporter) viability, CellTiter-Fluor protease fluorescence, 24 h; Potency, µM (titrated, usually from 56.7 µM), actives largely listed as cytotoxic; 400,000 tested, 0.49% active; also: potency is read from the fitted curve at half-maximal effect; nearly all actives have a fitted effect of over 40% in size
# Numbers without * were called inactive; i = inactive; ? = inconclusive; . = no result shown; ! = not confirmed by another sample. Hits are enriched below; roughly 5.7% of the tested compounds scored in any of these assays. Unless noted, calls follow the shape of the dose curve; as a rule, active = well fitted curve in the direction sought with a large enough effect; inconclusive = small, poorly fitted or top-dose-only effect, or another doubt; inactive = no such curve, though single readings can be large; an effect the other way counts as inactive or inconclusive.
SMILES,ATXN2 expr inh,TGFb inhibitor,IL-1B inflam inh,HepG2 tox,S2 tox
CC(C)(C)c1ccc(O)c(/C=N\O)c1,34.4%,3.1%,-9.4,-35.9%,i
CCOc1ccc(NC(=O)c2ccc3nc(Cc4ccccc4)oc3c2)cc1,?,4.5%,.,-38.8%,?
CCOC(=O)NC(=O)/C(C#N)=N\Nc1ccc(Cl)cc1,-24.0%,-2.2%,1.7,-6.8%,i
O=c1oc(/C=C/c2ccc([N+](=O)[O-])s2)nc2ccccc12,.,3.0%,-62.4*,-2.3%,?
CC[C@H](C)Cc1cn([C@@H](CCCCN)C(=O)NCCCCCCCCCCC(=O)N2CCNCC2)nn1,2.4%,19.1%,5.8,-2.1%,i
COc1cc(OC)c(NC(=O)C(C)n2c(=O)cc(-c3ccccc3)c3c(C)nn(C)c32)cc1Cl (stereo unspecified),9.3%,-6.1%,.,-46.4%,i
Cc1cccn2c(=O)c3cc(C(=O)NCc4ccco4)c(=N)n(CCc4ccccc4)c3nc12,-17.1%,-0.6%,-84.6*,-38.6%,i
Cc1cnc(-n2ncc(C(=O)N(C)CC3COCCO3)c2C2CC2)nc1-c1cccs1 (stereo unspecified),.,.,.,.,i
COc1ccc(OC)c(-c2cc(C(=O)Nc3cnn(Cc4ccc(Cl)cc4Cl)c3)no2)c1,-23.8%,-2.6%,.,-3.5%,?
Cc1cccc(CNc2ccc(C(CC(N)=O)NC(=O)c3ccccc3)cc2[N+](=O)[O-])c1 (stereo unspecified),-18.6%,-22.8%,-10.2,-8.6%,i
COc1cc2c(NC3CCN(C)CC3)nc(N3CCCN(C)CC3)nc2cc1OCCN(C)CCN(C)C,.,4.4%,.,-6.8%,.
CCC(C)NC(=O)Cn1c(=O)n(Cc2ccc(C(=O)NCc3ccc(C)cc3)cc2)c(=O)c2ccccc21 (stereo unspecified),4.1%,3.0%,.,-9.6%,i
Nc1cccc(-c2c[nH]c3ncc(-c4cccnc4)cc23)c1,1.4%,?,-55.0*,-31.8%,i
NC(Cc1ccccc1)c1csc(Nc2nncc3ccccc23)n1 (stereo unspecified),?,15.8µM*,-26.0,-100.6%,.
COc1ccnc(CSC(N)=Nc2cccc(C(F)(F)F)c2)c1,?,?,-103.6*,-68.8%,i
O=C1CCCC2=C1C(c1ccc(Cl)cc1)N=C(Nc1nc3ccccc3o1)N2 (stereo unspecified),.,0.0%,.,-0.9%,.
CCS(=O)(=O)c1ncc(Cl)c(C(=O)N2CCN(c3ccc(OC)cc3)CC2)n1,.,.,.,11.2µM*,.
S=C(NCCc1ccccc1)Nc1ccccc1Cl,27.0%,0.0%,-10.4,3.6%,i
Oc1ccc(C=NN=C2c3ccccc3-c3ccccc32)c(O)c1,0.0%,?,-57.9*,-113.3%,?
CCCN1CCC(=NNc2ccc(S(=O)(=O)N3CCOCC3)cc2[N+](=O)[O-])CC1,-19.6%,-0.5%,4.0,14.1µM*,i
CCC1C(=O)NCCN1Cc1ccc2c(c1)CN(Cc1cccc(OC)c1)CCO2 (stereo unspecified),.,.,.,.,i
Cc1no[n+]([O-])c1COc1cccc(/C=C2\N=C(c3ccccc3)OC2=O)c1,7.0%,1.0%,-14.9,-3.8%,i
Cc1cc(/C=C(\C#N)C(=O)Nc2ccccc2)c(C)n1-c1ccc2c(c1)OCO2,6.7%,-0.5%,?,0.0%,i
O=C(N[C@@H]1c2ccccc2C2(CCN(C(=O)c3cc4ccccc4oc3=O)CC2)[C@H]1O)c1cccnc1,.,.,.,.,i
O=C1C=CC(=O)N1c1ccc(O)cc1,.,?,-7.8,7.94µM*,i
SMILES,ATXN2 expr inh,TGFb inhibitor,IL-1B inflam inh,HepG2 tox,S2 tox
C/C(=N\OCC(=O)Nc1ccccc1C(C)(C)C)c1ccc2c(c1)OCCO2,-1.7%,-2.1%,?,-7.4%,i
CCCCN(C=O)c1c(CC)nc2c(OCCn3cccc3)cccn12,-4.2%,-16.9%,-10.1,-51.2%,i
CCOC(=O)c1c(NC(=O)CCNCc2ccco2)sc2c1CCC2,-16.3%,-3.5%,-68.8*,-36.8%,i
C[C@@H]1CCC(=O)N(CC[C@H](Sc2ccccc2)c2ccccc2)CC1,-7.0%,17.8µM*!,0.0,-2.3%,?
Cc1cccc2[nH]c3c(N4CC=C(c5ccc(F)cc5)CC4)ncnc3c12,?,?,-91.7*,-52.5%,?
Cc1ccc(CNC(=O)c2cc3c(=O)n4ccccc4nc3n(Cc3ccco3)c2=N)cc1,-27.4%,3.4%,-93.9*,-20.8%,i
CC(C)(C)c1nnc(NS(=O)(=O)c2ccccc2)s1,2.3%,.,.,.,i
